Inhibition data for 38 compounds are collected here from PubChem BioAssay AID1117353 (Cheminformatics & Chemogenomics Research Group (CCRG), …, 2015).

As usually defined, the inhibition is the change of the read-out against control, counted positive when it falls.

The source made the active and inactive calls. Cut-off read from the data, not from the text of the source: active = inhibition above about 50%; inactive = the rest.

In the experiment the target is Vascular endothelial growth factor receptor 2 (Homo sapiens) (UniProt P35968). In words: Biochemical primary assay, inhibitors of H. sapiens VEGFR2, LANCE Ultra time-resolved FRET readout, NPC library (AID 1117353). The note with it: LANCE Ultra TR-FRET kinase assay; at 20 µM (top of the series). Background: TR-FRET usually uses a lanthanide donor and a delayed reading to cut background.
Sequence of Vascular endothelial growth factor receptor 2 (Homo sapiens) (P35968 whole entry, looked up): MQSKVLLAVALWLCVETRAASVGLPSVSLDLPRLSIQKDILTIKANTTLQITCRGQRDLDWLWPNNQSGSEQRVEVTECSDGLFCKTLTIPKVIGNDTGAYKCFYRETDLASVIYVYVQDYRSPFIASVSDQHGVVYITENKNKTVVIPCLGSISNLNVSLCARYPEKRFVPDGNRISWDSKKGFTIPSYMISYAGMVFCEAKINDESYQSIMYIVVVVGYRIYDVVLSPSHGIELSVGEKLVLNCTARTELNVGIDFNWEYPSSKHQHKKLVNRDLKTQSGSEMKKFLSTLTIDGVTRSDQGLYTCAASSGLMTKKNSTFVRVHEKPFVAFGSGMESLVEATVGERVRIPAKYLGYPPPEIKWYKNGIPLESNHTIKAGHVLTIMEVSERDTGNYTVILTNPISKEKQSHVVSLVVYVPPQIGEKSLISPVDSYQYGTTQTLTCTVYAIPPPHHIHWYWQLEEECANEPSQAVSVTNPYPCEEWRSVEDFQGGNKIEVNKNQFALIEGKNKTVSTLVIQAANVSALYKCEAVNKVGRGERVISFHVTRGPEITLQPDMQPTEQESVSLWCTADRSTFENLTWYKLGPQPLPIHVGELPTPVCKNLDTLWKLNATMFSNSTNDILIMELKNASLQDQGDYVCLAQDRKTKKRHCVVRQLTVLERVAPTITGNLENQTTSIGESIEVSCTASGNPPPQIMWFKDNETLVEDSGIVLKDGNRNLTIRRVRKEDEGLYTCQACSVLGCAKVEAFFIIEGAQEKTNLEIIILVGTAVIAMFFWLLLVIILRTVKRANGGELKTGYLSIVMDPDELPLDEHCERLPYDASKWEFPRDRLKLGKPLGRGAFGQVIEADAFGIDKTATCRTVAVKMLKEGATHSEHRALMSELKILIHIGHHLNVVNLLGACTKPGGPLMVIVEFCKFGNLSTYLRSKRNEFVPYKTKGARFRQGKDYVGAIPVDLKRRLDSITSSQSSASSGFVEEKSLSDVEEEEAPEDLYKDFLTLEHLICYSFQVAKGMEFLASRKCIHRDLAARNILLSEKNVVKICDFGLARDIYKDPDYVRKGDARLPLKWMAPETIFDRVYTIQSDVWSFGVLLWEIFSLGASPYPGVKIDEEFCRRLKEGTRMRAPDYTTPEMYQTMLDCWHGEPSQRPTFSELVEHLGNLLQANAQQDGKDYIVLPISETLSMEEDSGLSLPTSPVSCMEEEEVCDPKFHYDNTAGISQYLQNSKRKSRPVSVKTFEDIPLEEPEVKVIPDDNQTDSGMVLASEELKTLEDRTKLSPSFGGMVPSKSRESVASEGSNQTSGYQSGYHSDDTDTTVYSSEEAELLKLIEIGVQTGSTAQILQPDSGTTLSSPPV
For the compound `CNC(=O)c1ccccc1Sc1ccc2c(/C=C/c3ccccn3)n[nH]c2c1`, the inhibition was 100% (active).
As for `CC(C)C[C@H](NC(=O)[C@H](CCc1ccccc1)NC(=O)CN1CCOCC1)C(=O)N[C@@H](Cc1ccccc1)C(=O)N[C@@H](CC(C)C)C(=O)[C@@]1(C)CO1`, the inhibition was 21.4% (inactive).
To `COC(=O)Nc1nc2ccc(C(=O)c3ccccc3)cc2[nH]1` belongs 74.1% (active).
`[O-][n+]1ccccc1SSc1cccc[n+]1[O-]`: the inhibition was -17.4% (inactive).
The figure for `Cc1cc(O)c2ccccc2c1O` is 50% (active); for `O=C(O)c1ccc(-n2nc(-c3ccccc3O)nc2-c2ccccc2O)cc1` it is -16.1% (inactive); for `CC[C@@H]([C@H](C)O)n1ncn(-c2ccc(N3CCN(c4ccc(OC[C@@H]5CO[C@@](Cn6cncn6)(c6ccc(F)cc6F)C5)cc4)CC3)cc2)c1=O` it is 22.9% (inactive).
As to `Cc1cc(=O)c2c(O)c3c(O)cc(=O)c4c3c3c(cc(O)c1c23)C(C)(C)C=4O`, the inhibition is 22.3% (inactive).
Consider `COC(=O)c1nc(Cl)c(Cl)nc1N`, for which the inhibition was 6.09% (inactive).
Regarding `CCCSc1ccc2nc(NC(=O)OC)[nH]c2c1`, the inhibition was -6.58% (inactive).
For `NC(=NCCCCCCN=C(N)/N=C(\N)Nc1ccc(Cl)cc1)/N=C(\N)Nc1ccc(Cl)cc1`, the inhibition is -1.66% (inactive).
Turning to `O=C(CCCCCCC(=O)Nc1ccccc1)NO`, the inhibition was -32.6% (inactive).
In the case of `O=c1[nH]c(=O)n([C@H]2C[C@H](O)[C@@H](CO)O2)cc1F`, the inhibition was -21.7% (inactive).
`CCCCCCCCCCCCCCCCCCNC(=O)OC1CCN(C(=O)OC[C@H](COC(=O)N(Cc2cccc[n+]2CC)C(=O)c2ccccc2OC)OC)CC1`: the inhibition was -459% (inactive).
Regarding `CCC1=C[C@@H]2CN(C1)Cc1c([nH]c3ccccc13)[C@@](C(=O)OC)(c1cc3c(cc1OC)N(C)[C@H]1[C@@](O)(C(=O)OC)[C@H](OC(C)=O)[C@]4(CC)C=CCN5CC[C@]31[C@@H]54)C2`, the inhibition is -20.3% (inactive).
On to `O=C(Nc1ccc([N+](=O)[O-])cc1Cl)c1cc(Cl)ccc1O`, for which the inhibition was 5.08% (inactive).
The figure for `CCCCc1oc2ccccc2c1C(=O)c1cc(I)c(OCCN(CC)CC)c(I)c1` is 22.9% (inactive).
For the compound `CC(=O)[C@]1(O)Cc2c(O)c3c(c(O)c2[C@@H](O[C@H]2C[C@H](N)[C@H](O)[C@H](C)O2)C1)C(=O)c1ccccc1C3=O`, the inhibition was -143% (inactive).
Consider `COc1cc([C@@H]2c3cc4c(cc3[C@H](O)[C@H]3COC(=O)[C@H]23)OCO4)cc(OC)c1OC`, for which the inhibition was 28.2% (inactive).
Take `CCCOc1ccc2nc(NC(=O)OC)[nH]c2c1`: the inhibition was 10.2% (inactive).
As to `Cc1ccccc1C(=O)Nc1ccc(C(=O)N2CCCC(N(C)C)c3ccccc32)cc1` (stereo not drawn), the inhibition was 41.5% (inactive).
Regarding `CN(C)c1ccc2nc3ccc(=[N+](C)C)cc-3sc2c1`, the inhibition is -6.83% (inactive).
The figure for `Oc1c(Cl)cc(Cl)cc1Sc1cc(Cl)cc(Cl)c1O` is 60.4% (active); for `C[C@@]12C(=O)OC(=O)[C@]1(C)C1CCC2O1` it is -15.1% (inactive).
On to `O=c1c(-c2ccccc2)c1-c1ccccc1`, for which the inhibition is 28.3% (inactive).
The figure for `CCCCC1C(=O)N(c2ccccc2)N(c2ccc(O)cc2)C1=O` (stereo not drawn) is 29.1% (inactive); for `COC(=O)Nc1nc2ccc(C(=O)c3cccs3)cc2[nH]1` it is 60% (active).
For the compound `CCC(C)n1ncn(-c2ccc(N3CCN(c4ccc(OC[C@H]5CO[C@](Cn6cncn6)(c6ccc(Cl)cc6Cl)O5)cc4)CC3)cc2)c1=O` (stereo partly drawn), the inhibition was 22.4% (inactive).
Take `CCCN(CCC)C(=O)C(CCC(=O)OCCCN1CCN(CCOC(=O)Cc2c(C)n(C(=O)c3ccc(Cl)cc3)c3ccc(OC)cc23)CC1)NC(=O)c1ccccc1` (stereo not drawn): the inhibition was -17.9% (inactive).
In the case of `COc1c(C)c2c(c(O)c1C/C=C(\C)CCC(=O)OCCN1CCOCC1)C(=O)OC2`, the inhibition is -1.65% (inactive).
Take `COc1cc2c(c(OC)c1OC)-c1ccc(OC)c(=O)cc1[C@@H](NC(C)=O)CC2`: the inhibition was -20.7% (inactive).
For the compound `CSc1ccc2c(c1)C(N1CCN(C)CC1)Cc1ccccc1S2` (stereo not drawn), the inhibition was -11.8% (inactive).
Turning to `Nc1ccc2cc3ccc(N)cc3nc2c1`, the inhibition was -25.5% (inactive).
Consider `COc1ccc(-c2nc3ccc(C4=NNC(=O)CC4C)cc3[nH]2)cc1` (stereo not drawn), for which the inhibition is -36.5% (inactive).
On to `O=c1[nH]c(=O)n([C@H]2C[C@H](O)[C@@H](CO)O2)cc1C(F)(F)F`, for which the inhibition is -17.7% (inactive).
The figure for `CCCCCCNC(=O)n1cc(F)c(=O)[nH]c1=O` is -15.1% (inactive); for `Cc1cc(C)c(/C=C2\C(=O)Nc3ccccc32)[nH]1` it is 98.7% (active); for `COc1cc(-c2ccc(=O)[nH]n2)ccc1OC(F)F` it is -22.3% (inactive).
